Source: PubChem BioAssay AID1347426 (Functional Genomics Laboratory (NCATS/FGL), 2020)
The campaign covered roughly 31,000 sequences. About 1,400 (4.5%) were called active. This excerpt belongs to a sample that is enriched for actives. Values without a mark were called inactive.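 Rule for the calls: active = median seed-adjusted z-score above 1 or below -1; inactive = the rest.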

test: Novel Modifiers of Survival Motor Neuron (SMN) Protein: Gene Identification via Genome-wide siRNA Screen; conditions: HEK293T SMN2-luciferase reporter, siRNA knockdown, 72 h; actives lie on both sides;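 note: luminescence tracks full-length SMN protein made from the SMN2 reporter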
Summary of the method: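 Genome-wide siRNA screen (10418 genes, 3 siRNAs each, 1 pmol per well) by reverse transfection in HEK293T cells stably carrying an SMN2-luciferase reporter; luminescence after 72 hours, normalized to negative-control siRNA, log10-transformed, MAD-scored.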

| Sequence | median seed-adjusted z-score |
| --- | --- |
| CCAUCAUCCGGGAUGAGGATT against NPEPL1 | 1.12 (active) |
| CUCUGAGUAUGUGACCGAATT against XPNPEP1 | -1.5 (active) |
| GCAUAUCUUCUAACUUGCATT against EVI1 | 0 |
| GAAAGGAUCAGUGUCGAUATT against OCRL | -0.545 |
| CCCUCGAAUUCGCAUAGAATT against DIS3 | 0.266 |
| GCACAGAUGAAGCCCGCUUTT against ARL11 | 1 (active) |
| CAUUCAUCAUCCACCCAGATT against MUPCDH | -0.329 |
| GCUUCACUCAGAUUCCGAUTT against DYNC1I2 | -0.167 |
| GACUGUCUUUGAAAAGAGATT against HESX1 | 0.3 |
| GACUGAAUGUUUAUACAGUTT against OSBPL1A | 0.0845 |
| CACCUACUGUAGAGGUGAATT against GPRC6A | 0 |
| GGAUUUGCCCUGACAAAAATT against ZRANB2 | 0.441 |
| AGGCCGUGCUCUUCACCUATT against FAAH | 0.373 |
| GAGUUCGUCGAAUCCCAAATT against SETMAR | 0.191 |
| CAGAUGAAGUGAUCGGUGATT against CIITA | -0.109 |
| GCAUACAUAUGGUAUAGCATT against DDX20 | -0.0137 |
| GCCAGAAUCCUUUAGCAGUTT against CRTC1 | 0.00363 |
| GCUUACAUAGCAAAUCUAATT against ST8SIA2 | 0.516 |
| GGAAAUCGUUCAGUAAGAATT against ZNF175 | -0.0194 |
| GAGCAGAUCGAGAUCAAAATT against EVI5L | 0.0497 |
| GAGAGGUACCAGACCAUGATT against POLM | -1.55 (active) |
| CCCUGUACGUGUACAUCAUTT against MPG | -0.0888 |
| GCAUUACAGUCUGAAUUGATT against PTPDC1 | -0.191 |
| GUUCAGCCGUGGAAAGAAATT against WFDC6 | 0.0443 |
| GGCUCAUUGAGACGACUGATT against RCADH5 | -0.158 |
| AGACCUCGAUUUCACAGUATT against PRMT8 | 0 |
| GCUUUUGAACUAUUUGAUATT against CETN3 | -0.0815 |

| Sequence | median seed-adjusted z-score |
| --- | --- |
| UCAGUUUGCUGAGAACGAATT against TCEB1 | 1.08 (active) |
| GCAUCCGUGGAAAUGGUUATT against ASNS | -1.1 (active) |
| AGAGGUCUUCGACAAUAAATT against CD9 | -1.02 (active) |
| CAAAGACCCUUUAUUCGAATT against BTBD10 | 0.695 |
| GAAAGAUCCCUAUGGAAAATT against CAMK2G | -0.107 |
| GCUUCACCAGGGACGUGAATT against CD1D | -0.579 |
| CAAAGUAUCUGGAGAACCATT against KIF2C | 0.0122 |
| CGCACAGUGCCUAACCCUATT against RAB26 | 0.171 |
| CGGGUAUGUUGAUAGCAUATT against FAM12B | 0.312 |
| GCAAAGCUCUAAAGCCCAATT against TXNDC12 | -0.154 |
| CCAUCCUGAUAAGAACCCATT against DNAJA1 | -0.00548 |
| CAAAGGGCUAAGUUCUAAATT against TBC1D5 | 0.38 |
| GCACAGAUAUCCUCGUGUATT against ARL11 | 1 (active) |
| CGAACACCGGUGAGGUAUATT against SNRPD3 | -2.69 (active) |
| GAGAGUGCCUUACACCAAATT against HOXD13 | 0.116 |
| GGCCGUGGAUCAUCACUAUTT against FLJ16165 | -0.404 |
| CAACGACUACAGGUCUGUATT against ITGA11 | 0.496 |
| GGCUCUUGGAAUAACUGAATT against SERPINI1 | 0.127 |
| GGUGAUGAGUGUUCCUACATT against KCNA4 | -0.634 |
| CCAUUAAUGAAUUAGUCUATT against TXN | -0.195 |
| GUCCGAGUGUGGUUCUGUATT against POU5F1 | 0.0495 |
| CGAGAAAGAAUUCCACUUUTT against HOXC5 | 0.507 |
| GGGACUCUGUAUUCCCUCUTT against WFDC2 | -0.466 |
| UAACCGAUUUGAUAUGAAUTT against ANKRA2 | 1.26 (active) |
| CAUCACCUGUAGAACCUGATT against PIAS2 | -0.096 |
| AGCACGAGCUAGUCCCUGATT against POLR2E | -1.25 (active) |
| AGACCCAGCUAGAUUCUGATT against GPR152 | -0.9 |
